LmPK inhibitor = inhibitors of Leishmania mexicana pyruvate kinase; Potency, µM (series often up to 57.5 µM), for the others: top-dose activity change, negative = inhibition, most hits filed as inhibitors; 0.37% of 290,000 active; purified LmPK, Kinase-Glo ATP luminescence, 1 h; further: potency means the concentration at half of the fitted maximal effect; on the % scale 0 is the no-effect control and ±100 the full control effect
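0.1 nM LmPK, 0.5 mM PEP, 0.1 mM ADP; 50 mM imidazole pH 7.2, 7 mM MgCl2, 50 mM KCl; 1 h RT. Kinase-Glo luminescence readout, normalized to no-enzyme (full inhibition) and uninhibited wells.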
Shiga inhibitor = blocks Shiga toxin action in Vero cells. 9.2% of 290,000 active. inhibition, % at 38.7 µM. Vero cells, Shiga toxin protein synthesis inhibition reporter; in the data active means inhibition mostly above about 28%, no sharp cut-off; inactive means mostly below about 43%; further: 0% is about no effect
RE007 growth inh = less growth of the S. pombe RE007 Vpr strain; S. pombe RE007 Vpr strain, BacTiter-Glo ATP luminescence, 24 h; Potency, µM (series often up to 92.2 µM), for inactives: at the highest dose activity change, negative = less growth, hits mostly inhibitors; 0.21% of 360,000 active; AID 651644; active means well fitted falling curve with a large enough effect; inconclusive means small, poorly fitted or top-dose-only effect; inactive means no such curve, though single readings can be large or run the other way; further: potency means the concentration at half of the fitted maximal effect; on the % scale 0 is the no-effect control and ±100 the full control effect; nearly all actives have a fitted effect of over 50% in size
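Fission yeast RE007 carrying one integrated HIV-1 vpr copy, seeded at OD 0.01 in PMG+AL medium with 23 nL pinned compound. Grown 24 h at 30 degrees; viability read by BacTiter-Glo luminescence after 5 min.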
Cycloheximide cs = counter-screen hit for Shiga toxin inhibitors, cycloheximide | 12% of 300,000 active | cell reporter, cycloheximide protein synthesis inhibition counterscreen | AID 2314 | max response, %; in the data active means max response mostly above about 13%, no sharp cut-off; inactive means mostly below about 14%; further: read at 38.3 µM for the half of the compounds with a filed dose; 0% is about no effect
FBPA Giardia inh = inhibitors of Giardia lamblia fructose-1,6-bisphosphate aldolase; 0.71% of 290,000 active; purified Giardia FBPA; A8B2U2; Potency, µM (top dose mostly 59.6 µM), for the others: at the top dose activity, negative = inhibition, hits mostly inhibitors; AID 2451; further: potency means the concentration at half of the fitted maximal effect; on the % scale 0 is the no-effect control and ±100 the full control effect; nearly all actives have a fitted effect of over 55% in size
Target sequence (A8B2U2 whole entry, looked up): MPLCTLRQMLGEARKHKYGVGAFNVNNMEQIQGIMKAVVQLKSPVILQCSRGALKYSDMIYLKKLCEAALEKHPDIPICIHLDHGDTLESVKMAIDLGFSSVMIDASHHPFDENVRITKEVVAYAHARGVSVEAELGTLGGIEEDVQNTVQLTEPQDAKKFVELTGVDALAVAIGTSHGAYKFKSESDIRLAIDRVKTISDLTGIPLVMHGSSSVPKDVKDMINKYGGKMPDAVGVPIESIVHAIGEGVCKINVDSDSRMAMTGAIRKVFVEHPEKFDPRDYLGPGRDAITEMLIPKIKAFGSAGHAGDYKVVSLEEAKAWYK
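Giardia FBPA (40 nM reagent) was preincubated 10 min at RT with compound (up to 57.5 uM final), then substrate plus GAPDH/TPI/NAD/arsenate coupling system with diaphorase/resazurin was added; resorufin fluorescence (525/598 nm) was read after 20 min.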
TbPYK inhibitor = blocks Trypanosoma brucei pyruvate kinase; Q57TT1; TbPYK enzyme, Kinase-Glo Plus ATP luminescence, 45 min; Potency, µM (titrated, usually from 76.8 µM), without a hit: at the top dose activity, negative = inhibition, hits mostly inhibitors; 0.12% of 410,000 active; AID 624173; further: potency means the concentration at half of the fitted maximal effect; on the % scale 0 is the no-effect control and ±100 the full control effect; nearly all actives have a fitted effect of over 50% in size
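Luminescence from Kinase-Glo Plus, added after a 45-minute room-temperature reaction, served as the end-point read-out. The enzyme and substrate were preincubated with compound before ADP (130 uM final) initiated turnover. Concentration-effect curves came from normalized qHTS data.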
* = called active by the depositor; u = inconclusive; x = no result given; + = active, no number; [ ] = dose if it differs, or a comment. The sample as a whole holds a higher share of hits than the screen did. Unless noted, the call rests on the fitted dose curve; in most records, active means well fitted curve in the direction sought with a large enough effect; inconclusive means small, poorly fitted or top-dose-only effect, or another doubt; inactive means no such curve, though single readings can be large; an effect the other way counts as inactive or inconclusive.

SMILES	LmPK inhibitor	Shiga inhibitor	RE007 growth inh	Cycloheximide cs	FBPA Giardia inh	TbPYK inhibitor
O=C1C(=Cc2cccc(F)c2)Cc2ccccc21	x	x	-8%[18.4 µM]	x	x	1%
Cc1ccnc(NCc2ccccc2O)c1	4%	x	-4%	14*	-10%	5%
Cc1cccc(-c2nnn(CC/C(N)=N/O)n2)c1	-2%	+	1%	23*	0%	0%
Oc1ccccc1/C=N/Nc1cc(N2CCCC2)nc(N2CCCC2)n1	0%	30	-21%	12*	-29%	6%
CC1CN(C(=O)/C=C/c2ccccc2[N+](=O)[O-])CC(C)O1 (configuration not stated)	-1%	-7	-10%	1	0%	-5%
CCCCCCCCCCCCCC(=O)OC(C)C	x	x	x	x	x	3%
CCCCc1nc2ccccc2n1CC(=O)N(COCC)c1c(C)cccc1CC	x	x	x	x	x	13%
COc1ccc(O)c(C(=O)CC(=O)c2cccnc2)c1	x	x	-21%	x	x	-1%
CC(C)Cc1cc(C(=O)Nc2ccc3c(c2)OCO3)no1	-1%	72*	-1%	36*	0%	1%
COc1ccc(OC)c(/C=N/N=C2\SCC(=O)N2Cc2ccco2)c1	1%	2	x	18*	1%	-12%
CC(=O)c1c(C)[nH]c(C(=O)OCc2ccc(Br)cc2)c1C	-1%	69*	-8%	45*	0%	-1%
CC1(C)CC(c2nc(-c3ccc(Cl)cc3)cs2)CCS1 (configuration not stated)	1%	-7	-18%	10	0%	0%
COc1ccccc1CCNC(=O)C(=O)NCC(c1ccco1)S(=O)(=O)c1ccc(F)cc1 (configuration not stated)	x	x	x	x	x	-16%
Cc1ccsc1C(=O)NNC(=O)c1ccncc1	x	x	1%	x	x	0%
CCCCC(=O)Nc1cccc(-c2nc3ncccc3o2)c1C	3%	43	-4%	15*	2%	10%
Cc1cccc(/C=N/n2c(C)nc3ccccc3c2=O)c1	-1%	100*	-5%	22*	6%	-7%
COc1ccc(N2C(=O)c3ccccc3NC2c2ccc(OC)c(CSc3ccccn3)c2)cc1 (configuration not stated)	-3%	76	2%	56*	1%	-2%
O=C(NNC(=O)C1C2CCCCC21)c1coc(=O)c(Br)c1 (configuration not stated)	0%	57*	0%	51*	-30%	-3%
COn1c(-c2ccccc2)nc2ccc(Cl)cc21	-12%	72*	-25%	31*	-5%	-4%
Cc1cc(-n2c(C)cc(C(=O)CN3C(=O)NC4(CCCC4)C3=O)c2C)no1	0%	23	11%	27*	13%	0%
C(=C\c1ccccc1)/C=N/Nc1nc(N2CCCCC2)nc(N2CCCCC2)n1	-1%	22	-3%	-1	7%	3%
C=CCn1c(C)nc2ccccc2c1=O	8%	-5	9%	5	4%	6%
CCOc1ccc(C(=O)Nc2ccccc2OC(F)F)cc1	1%	65*	1%	10	0%	-1%
COc1ccc(N(CC(=O)NCc2ccccc2OC)S(=O)(=O)c2ccc(C)cc2)cc1Cl	-5%	-30	0%	5	x	6%
O=C(O)CCn1nnc(-c2cccs2)n1	0%	18	-2%	3	x	-7%
SMILES	LmPK inhibitor	Shiga inhibitor	RE007 growth inh	Cycloheximide cs	FBPA Giardia inh	TbPYK inhibitor
CCOCCCN1CN(S(=O)(=O)c2ccc(Cl)cc2)c2nc3ccccc3nc21	0%	8	0%	-2	-3%	2%
CCn1cc(S(=O)(=O)c2cc(C)cc(C)c2)c(=O)c2cc(F)c(N3CCCC3)cc21	x	x	x	x	x	0%
CC(C)(O)C(=O)N=Nc1c(O)[nH]c2ccccc12	-8%	61*	8%	33*	0%	-4%
O=C(N1CCCC1)N1CCN(c2ncnc3c(-c4ccc(Cl)cc4)nsc23)CC1	-1%	97*	x	34*	3%	x
Cc1ccn(C(=O)c2ccc(NC(=O)CC(C)C)cc2)n1	3%	35	-1%	15*	0%	4%
Cc1ccc(NC(=O)c2ccncc2)cc1[N+](=O)[O-]	2%	16	x	19*	1%	-5%
CC(C)Oc1ncnc2c1[nH]c1ccccc12	-6%	39*	-18%	30*	-3%	4%
Cc1nc(-c2ccc(Cl)cc2)sc1C1(C)CC(c2ccc([N+](=O)[O-])cc2)=NO1 (configuration not stated)	0%	2	-2%	6	8%	1%
CN1CCN(NC(=O)Nc2cccc(F)c2)CC1	-5%	50	11%	11*	x	-3%
NC(=S)N/N=C/c1coc2c(ccc3ccccc32)c1=O	-7%	33	-11%	24*	2%	2%
CC1CC(C)CN(C(=O)CSc2nnc(-c3ccc(Cl)cc3)o2)C1 (configuration not stated)	5%	-11	-2%	-2	1%	0%
CCOC(=O)c1cc(-c2ccc(OC)cc2)n(CCC(=O)Nc2cccc(C)c2C)c1C	x	x	x	x	x	-2%
CC(C)=CC(=O)Nc1ccc(Cl)cc1	-19%	55*	-16%	54*	-12%	-11%
CC(C)(C)OC(=O)N1CCC(c2c(C(=O)NC3CCCCC3)cnn2-c2cccc(Cl)c2)CC1	x	x	x	x	x	-1%
COc1ccc(NC(=S)Nc2ccc(N)c([N+](=O)[O-])c2)cc1	-6%	42	8%	21*	-17%	-5%
Cc1ccc(NC(=S)N2CCCCC2CO)cc1C (configuration not stated)	2%	23	-16%	15*	-8%	5%
COc1ccccc1NC(=O)C1=C(C)Nc2nc(SCc3cc(C)ccc3C)nn2C1c1ccccc1 (configuration not stated)	x	x	x	x	x	-2%
O=C(NC(=S)Nc1nc2ccc(F)cc2s1)c1ccco1	9%[11.5 µM]	90*	-10%	32*	u	4%
Cc1ccc(NC(=O)c2c(C)oc3ccc(O)c(CN4CCCCCC4)c23)c(C)c1	x	x	x	x	x	-2%
CCOc1ccc(OCC)c(Nc2cc(C)nc3nc(-c4ccco4)nn23)c1	x	x	x	x	x	-1%
Cc1cc(C)cc(NC(=O)Nc2ccc(NC(=O)c3ccccc3O)cc2)c1	3%	18	7%	4	-9%	-1%
Cc1ccc(CSc2nnc(SCC(=O)N/N=C/c3ccccc3OCC(=O)O)s2)cc1	5%	44*	5%	21*	5%	1%
Cc1cc2c(cc1C)C(=O)C(Br)=C(N)C2=O	x	x	u	x	x	-5%
Cc1ccc(SCC(=O)n2nc(C)cc2C)cc1	-7%	-2	6%	-2	2%	-2%
O=C1c2ccccc2C(O)N1c1ccccc1 (configuration not stated)	-9%	11	-19%	5	4%	-3%
CCn1cc(C(=O)NC(=S)Nc2ccccc2[N+](=O)[O-])cn1	0%	58*	-15%	35*	x	0%
Cc1ccccc1Oc1ccccc1N	0%	12	6%	2	-7%	-10%

High-throughput results: PubChem, National Center for Advancing Translational Sciences (NCATS)
